aSyn 5UTR act: Activators via SNCA 5'UTR binding, MLPCN; alpha-synuclein 5'UTR reporter, activators screen; activity score, % (tested at 7.5 µM), hits read low; 300,000 compounds, 7.1% hits; AID 1814, 2009; in the data active = activity score below about -60%
* marks the source's active call; other numbers are inactive results. Not all results are given here.

SMILES | aSyn 5UTR act
O=C(N=C1SCC(=O)N1c1ccccc1Cl)c1ccco1 | -174*
CCn1cnc2cc(NCc3ccc(C)cc3)ccc21 | -128*
Cc1ccc(C(=O)Nc2ccc3c(c2)nc(CCNC(=O)c2ccco2)n3C)cc1 | -104*
Brc1ccc(CSc2nnc(-c3ccco3)o2)cc1 | -78*
CCCN1C(=O)c2cc(C(=O)NC3CCCCCC3)ccc2C1O (configuration not stated) | -81*
C(=N\Nc1nc2ccccc2[nH]1)/c1cccs1 | -172*
COc1ccc2c(c1)CC/C2=N\NC(=O)c1ccccc1 | -111*
COc1ccccc1-c1noc(-c2cccs2)n1 | -236*
Cc1ccc(NC(=O)NCCCc2ccccc2)cc1 | -90*
O=C1N/C(=C/c2ccc(Br)s2)C(=O)N1c1ccccc1 | -81*
Cn1c(NCc2ccccc2O)nc2ccccc21 | -272*
O=[N+]([O-])c1ccc(N/N=C/c2cccs2)nc1 | -187*
COc1ccc(-c2oc3cc(OC)c(O)c(OC)c3c(=O)c2OC)cc1O | 65
COc1cc(/C=N/NC(=O)CC2(C)OCCCO2)ccc1OCc1ccccc1 | -65*
Cc1ccc2nc(-c3ccc(-c4ccccn4)s3)cn2c1 | -111*
Cc1ccc(C2CC(c3ccco3)=NN2S(C)(=O)=O)cc1 (configuration not stated) | -63*
CCOc1ccc(/C=N/Nc2ccccn2)cc1OC | -177*
COc1ccc(NC(=O)CSc2nc(SC)ns2)cc1 | -145*
CC(C)N1CCc2c(sc(NC(=S)NC(=O)c3ccccc3)c2C#N)C1 | -143*
Cc1cc(C(=O)OCc2nc3ccccc3s2)c(C)o1 | -126*
Cc1cccc(N=c2c([N+](=O)[O-])nn(-c3ccc(Cl)cc3)n2O)c1 | -68*
O=C(Nc1ccccc1Br)c1ccc(OC(=S)N2CCOCC2)cc1 | -192*
O=C(CCOc1ccccc1F)N1CCN(c2ccccc2O)CC1 | -75*
O=C(Nc1ccc2c(c1)OCCO2)c1cccs1 | -76*
O=C(N/N=C/c1cccc(NC(=O)c2ccc(Cl)cc2)c1)c1cccc(O)c1 | -68*
SMILES | aSyn 5UTR act
CC1=Nc2ccccc2N=C(N)C1c1ccccc1 (configuration not stated) | -124*
CC(C)(C)C1CCC(=O)N(CCOc2ccccc2)CC1 (configuration not stated) | -101*
Cc1cc(NC(c2ccc(Cl)cc2)c2ccc3cccnc3c2O)no1 (configuration not stated) | 85
COc1ccc(-c2c(C)c3ccc(O)cc3oc2=O)cc1 | -97*
Fc1cc(F)cc(NC(=S)N2CCC(c3ccccc3)C2)c1 (configuration not stated) | -99*
O=C(c1ccc2c3n(nc2c1)-c1ccc(Cl)cc1CO3)N1CCCCC1 | -138*
COC(=O)c1ccc(N=Cc2c(-c3ccccc3)[nH][nH]c2=O)cc1 | -216*
NC(=O)c1c(NC(=O)c2cnccn2)sc2c1CCCC2 | -217*
Cc1ccc(NC(=O)N2CCc3ccccc3C2)cc1 | -212*
CCN(C(=O)C1=COCCO1)c1nc2c(C)cccc2s1 | -84*
Cc1cccc(C(=O)O/N=C(\N)c2ccc(Br)cc2)c1 | -211*
O=C(NC1CCCCC1)c1cc(-c2ccco2)on1 | -128*
O=C(N/N=C/c1cccc(F)c1)c1csc2c1CCCC2 | -144*
O=S1(=O)C=C(Sc2nnc(-c3ccccc3)o2)c2ccccc21 | -118*
O=C(COc1ccccc1F)Nc1ccc2c(c1)OCCO2 | -75*
FC(F)Oc1ccc(NC(=S)N2CCc3ccccc32)cc1 | -133*
c1ccc(CC2CCN(C3=Nc4cccc5cccc3c45)CC2)cc1 | -95*
Nc1ccc2nc(-c3ccc(N)c(Cl)c3)[nH]c2c1 | -115*
CN1/C(=C/C(=O)c2nc(S(C)(=O)=O)ncc2Cl)C(C)(C)c2ccccc21 | 57
CCC1(c2ccc(Cl)cc2)NC(=S)N(c2ccc(C)cc2)N1 (configuration not stated) | -308*
CCC(=O)Nc1cc(-c2cc3ccccc3oc2=O)ccc1OC | -98*
COc1ccc(/C(N)=N/OC(=O)COc2ccccc2Cl)cc1 | -141*
COc1ccc(/C=C/c2ccc3ccccc3[n+]2C)cc1OC | -124*
CN(C(=O)c1cccnc1)c1nc(-c2ccccc2)cs1 | -128*
Cc1ccc(-c2nn3c(C)nnc3s2)cc1N | -79*
SMILES | aSyn 5UTR act
Cc1c(CCC(=O)O)c(=O)oc2cc3oc4c(c3cc12)CCCC4 | 68
O=C(NCC1CCCO1)c1c(O)c2ccccc2[nH]c1=O (configuration not stated) | -140*
COc1ccc(/C(N)=N/OC(=O)CC2CCCCC2)cc1 | -111*
COc1ccc2[nH]cc(/C=C/C(=O)c3ccccc3)c2c1 | -245*
CC(=O)Oc1ccc(C(=O)Cc2ccc3ccccc3n2)c(O)c1C | -143*
COc1ccc(/C=C2\CCc3ccccc3C2=O)cc1CN1CCOCC1 | 62
COc1ccc(NC(=O)c2ccc3nccnc3c2)cc1 | -102*
O=c1oc2cc(O)c(Cl)cc2c2ccccc12 | -88*
Cc1ccc(-c2cc(C(=O)N3CCN(c4ccc(F)cc4)CC3)c3ccccc3n2)o1 | -96*
CN(C(=O)c1ccco1)c1nc(-c2ccc(F)cc2)cs1 | -146*
CCOC(=O)Nc1nc(-c2ccccc2)c(C(=O)c2ccc(Cl)cc2)s1 | 114
O=C(/C=C/c1ccco1)NC(=S)Nc1ccccn1 | -127*
Cc1cccc(C(=O)Oc2ccc(/C=N/O)cc2)c1 | -72*
c1ccc2oc(-c3ccc4nc[nH]c4c3)nc2c1 | -135*
O=C(NCc1cccs1)c1cc(-c2cccs2)on1 | -169*
O=C(NC(=S)Nc1ccc(N2CCCC2)cc1)c1ccccc1[N+](=O)[O-] | -104*
Cc1oc(-c2ccc(-c3ccccc3)cc2)nc1CN1CCN(CC(=O)N(C)C)CC1 | -143*
Cc1ccc(NC(=O)O/N=C/c2c(C)nn(C(C)(C)C)c2C)cc1Cl | 77
CCC(=O)NC(c1ccc(OC)c(OC)c1)c1cc(Cl)c2cccnc2c1O (configuration not stated) | 111
CCOc1ccc(Nc2c3ccccc3nc3ccccc23)cc1 | -94*
O=C(COc1ccc(F)cc1)Nc1ccc2c(c1)OCCO2 | -144*
CC(C)(C)CC(=O)Nc1nnc(-c2cccs2)s1 | -213*
CN(C)c1ccc(NC(=O)/C=C/c2c(Cl)cccc2Cl)cc1 | -80*
Brc1ccc(-n2cnc(-c3ccccc3)c2)cc1 | -136*
COC(=O)c1ccc2nc(NC(=O)C3CCCCC3)sc2c1 | -105*
SMILES | aSyn 5UTR act
Fc1cccc2sc(N3CCOCC3)nc12 | -80*
CCn1nc(NC(=O)C2CCCO2)c2cc3cc(C)ccc3nc21 (configuration not stated) | -90*
CC(=O)c1ccc(NC(=S)NC(=O)/C=C/c2ccco2)cc1 | -101*
Cc1cc(C)n(-c2nc(-c3ccc(Cl)cc3)cs2)n1 | -93*
CCC(C)NC(=O)CCC(=O)Nc1ccc2nc(N3CCOCC3)cc(C)c2c1 (configuration not stated) | -86*
CCOC(=O)N/N=C/c1ccc(F)cc1F | -77*
Brc1ccc(-c2csc(-c3ccncc3)n2)cc1 | -195*
C=CCNc1nc(Cl)nc(Nc2ccccc2)n1 | -72*
CCCCOC(=O)c1ccc(-c2ccc(/C=N/NC(=S)NCC)o2)cc1 | -89*
Cc1ccc(OCc2ccc(C(=O)Nc3nccs3)o2)cc1 | -88*
CC(=O)Nc1cccc(-c2nc3ccc(NC(C)=O)cc3s2)c1 | -133*
COc1ccc2[nH]c(C(=O)N/N=C/c3ccccc3OC)cc2c1 | -119*
COc1cccc(NC(=O)c2nnn(Cc3ccc(Br)cc3F)c2N)c1 | -80*
O=C(N/N=C/c1ccccc1)c1[nH]ncc1Br | -118*
O=C(Nc1ccc(N2CCCC2)cc1)c1cc2ccccc2o1 | -131*

Source: PubChem BioAssay (Broad Institute)
